# Experimental data published in the supplement of paper PMC8728848.
# The sample as a whole holds a higher share of the strongest signals than the screen did.
# B1: Mg3lysM (Mycosphaerella graminicola) (protein)
# chain: APQNPPTSCSAAPQPTGTGSPGTVCGSTTFTNYTVKAGDTLGAIAKQYNSGVCDIAKVNGIDNPDYIKPDQVLSIPANCVTPDNTSCVKPVPVITNTCVLGVGSTYTVKSGDSFSAIATSFNITLASLEARNPQIPNYDLIFPGQVINTPLCPNSVCDSIGTYVIESGDIFYNLAQSNNVTVGQLESLNVNVNVTDIHPGDIIILPHNCHNITASA
# Assays:
# Experiment in all cases: glycan array binding signal (z-score within array); higher = stronger binding
# Details in all cases: glycan notation: IUPAC condensed, linker removed
# Fuc(a1-2)Gal = target: Fuc(a1-2)Gal
# Procedure, shortened: (§1)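 Glycan array binding is given as a within-array Z-score, which can be read as non-binding when negative. The arrays, 3228 of them, came from the Consortium for Functional Glycomics database and were retained only where the protein sequence was available. Z-scores were averaged across arrays of the same protein sequence at different concentrations or buffers and across linkers.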
# [1] = target: Fuc(a1-2)Gal(b1-3)GlcNAc(b1-3)Gal(b1-4)Glc
# Procedure, shortened: as §1
# [2] = target: Fuc(a1-2)Gal(b1-3)GlcNAc(b1-3)[Fuc(a1-2)Gal(b1-3)GlcNAc(b1-6)]GalNAc
# Procedure, shortened: as §1
# Fuc(a1-2)Gal(b1-4)GlcNAc = target: Fuc(a1-2)Gal(b1-4)GlcNAc
# Procedure, shortened: as §1
# [3] = target: Fuc(a1-2)Gal(b1-4)GlcNAc(b1-6)GalNAc
# Procedure, shortened: as §1
# [4] = target: Fuc(a1-2)Gal6S(b1-3)GlcNAc6S
# Procedure, shortened: as §1
# [5] = target: Fuc(a1-2)Gal6S(b1-4)Glc6S
# Procedure, shortened: as §1
# [6] = target: Fuc(a1-2)[Gal(a1-3)]Gal(b1-3)GlcNAc(b1-2)Man(a1-3)[Fuc(a1-2)[Gal(a1-3)]Gal(b1-3)GlcNAc(b1-2)Man(a1-6)]Man(b1-4)GlcNAc(b1-4)[Fuc(a1-6)]GlcNAc
# Procedure, shortened: as §1
# [7] = target: Fuc(a1-2)[Gal(a1-3)]Gal(b1-4)GlcNAc(b1-3)GalNAc
# Procedure, shortened: as §1
# [8] = target: Fuc(a1-2)[GalNAc(a1-3)]Gal(b1-4)Glc
# Procedure, shortened: as §1
# [9] = target: Fuc(a1-2)[GalNAc(a1-3)]Gal(b1-4)GlcNAc(b1-2)Man(a1-3)[Fuc(a1-2)[GalNAc(a1-3)]Gal(b1-4)GlcNAc(b1-2)Man(a1-6)]Man(b1-4)GlcNAc(b1-4)[Fuc(a1-6)]GlcNAc
# Procedure, shortened: as §1
# [10] = target: Fuc(a1-3)[Gal(b1-4)]GlcNAc6S
# Procedure, shortened: as §1
# [11] = target: Fuc(a1-3)[Gal3S(b1-4)]Glc
# Procedure, shortened: as §1
# [12] = target: Gal(a1-3)Gal(b1-4)GlcNAc(b1-2)Man(a1-3)[Gal(a1-3)Gal(b1-4)GlcNAc(b1-2)Man(a1-6)]Man(b1-4)GlcNAc(b1-4)GlcNAc
# Procedure, shortened: as §1
# Gal(b1-3)GalNAc(b1-3)Gal = target: Gal(b1-3)GalNAc(b1-3)Gal
# Procedure, shortened: as §1
# [13] = target: Gal(b1-3)GlcNAc(a1-6)Gal(b1-4)GlcNAc
# Procedure, shortened: as §1
# Gal(b1-3)GlcNAc(b1-2)Man = target: Gal(b1-3)GlcNAc(b1-2)Man
# Procedure, shortened: as §1
# [14] = target: Gal(b1-3)GlcNAc(b1-3)Gal(b1-4)Glc
# Procedure, shortened: as §1
# [15] = target: Gal(b1-3)GlcNAc(b1-3)Gal(b1-4)GlcNAc(b1-2)[Gal(b1-3)GlcNAc(b1-3)Gal(b1-4)GlcNAc(b1-6)]Man(a1-6)[Gal(b1-3)GlcNAc(b1-3)Gal(b1-4)GlcNAc(b1-2)Man(a1-3)]Man(b1-4)GlcNAc(b1-4)[Fuc(a1-6)]GlcNAc
# Procedure, shortened: as §1
# [16] = target: Gal(b1-3)GlcNAc(b1-3)Gal(b1-4)GlcNAc(b1-3)Gal(b1-4)GlcNAc(b1-2)[Gal(b1-3)GlcNAc(b1-3)Gal(b1-4)GlcNAc(b1-3)Gal(b1-4)GlcNAc(b1-6)]Man(a1-6)[Gal(b1-3)GlcNAc(b1-3)Gal(b1-4)GlcNAc(b1-3)Gal(b1-4)GlcNAc(b1-2)Man(a1-3)]Man(b1-4)GlcNAc(b1-4)[Fuc(a1-6)]GlcNAc
# Procedure, shortened: as §1
# [17] = target: Gal(b1-3)GlcNAc(b1-3)Gal(b1-4)[Fuc(a1-3)]GlcNAc
# Procedure, shortened: as §1
# Gal(b1-4)GlcNAc(b1-2)Man = target: Gal(b1-4)GlcNAc(b1-2)Man
# Procedure, shortened: as §1
# [18] = target: Gal(b1-4)GlcNAc(b1-3)Gal(b1-4)GlcNAc(b1-3)Gal(b1-4)GlcNAc(b1-2)Man(a1-3)[Gal(b1-4)GlcNAc(b1-3)Gal(b1-4)GlcNAc(b1-3)Gal(b1-4)GlcNAc(b1-2)Man(a1-6)]Man(b1-4)GlcNAc(b1-4)[Fuc(a1-6)]GlcNAc
# Procedure, shortened: as §1
# [19] = target: Gal(b1-4)GlcNAc(b1-3)Gal(b1-4)GlcNAc(b1-3)Gal(b1-4)GlcNAc(b1-3)Gal(b1-4)GlcNAc(b1-3)Gal(b1-4)GlcNAc(b1-2)[Gal(b1-4)GlcNAc(b1-3)Gal(b1-4)GlcNAc(b1-3)Gal(b1-4)GlcNAc(b1-3)Gal(b1-4)GlcNAc(b1-3)Gal(b1-4)GlcNAc(b1-6)]Man(a1-6)[Gal(b1-4)GlcNAc(b1-3)Gal(b1-4)GlcNAc(b1-3)Gal(b1-4)GlcNAc(b1-3)Gal(b1-4)GlcNAc(b1-3)Gal(b1-4)GlcNAc(b1-2)Man(a1-3)]Man(b1-4)GlcNAc(b1-4)[Fuc(a1-6)]GlcNAc
# Procedure, shortened: as §1
# [20] = target: Gal(b1-4)GlcNAc(b1-3)Gal(b1-4)GlcNAc(b1-6)[Gal(b1-3)]GalNAc
# Procedure, shortened: as §1
# Gal3S(b1-4)Glc6S = target: Gal3S(b1-4)Glc6S
# Procedure, shortened: as §1
# Gal6S(b1-4)Glc = target: Gal6S(b1-4)Glc
# Procedure, shortened: as §1
# [21] = target: GalNAc(b1-3)Gal(a1-6)Gal(b1-4)Glc
# Procedure, shortened: as §1
# [22] = target: GlcNAc(a1-6)Gal(b1-4)GlcNAc
# Procedure, shortened: as §1
# [23] = target: GlcNAc(b1-2)[GlcNAc(b1-4)]Man(a1-3)[GlcNAc(b1-4)][GlcNAc(b1-2)[GlcNAc(b1-6)]Man(a1-6)]Man(b1-4)GlcNAc(b1-4)[Fuc(a1-6)]GlcNAc
# Procedure, shortened: as §1
# GlcNAc(b1-3)Fuc = target: GlcNAc(b1-3)Fuc
# Procedure, shortened: as §1
# [24] = target: GlcNAc(b1-3)Gal(b1-4)GlcNAc(b1-2)Man(a1-3)[GlcNAc(b1-3)Gal(b1-4)GlcNAc(b1-2)Man(a1-6)]Man(b1-4)GlcNAc(b1-4)GlcNAc
# Procedure, shortened: as §1
# [25] = target: GlcNAc(b1-3)Gal(b1-4)GlcNAc(b1-3)Gal(b1-4)GlcNAc(b1-3)Gal(b1-4)GlcNAc(b1-3)Gal(b1-4)GlcNAc(b1-2)Man(a1-3)[GlcNAc(b1-3)Gal(b1-4)GlcNAc(b1-3)Gal(b1-4)GlcNAc(b1-3)Gal(b1-4)GlcNAc(b1-3)Gal(b1-4)GlcNAc(b1-2)Man(a1-6)]Man(b1-4)GlcNAc(b1-4)GlcNAc
# Procedure, shortened: as §1
# [26] = target: GlcNAc(b1-4)GlcNAc(b1-4)GlcNAc
# Procedure, shortened: as §1
# [27] = target: GlcNAc(b1-4)GlcNAc(b1-4)GlcNAc(b1-4)GlcNAc(b1-4)GlcNAc
# Procedure, shortened: as §1
# [28] = target: GlcNAc(b1-4)GlcNAc(b1-4)GlcNAc(b1-4)GlcNAc(b1-4)GlcNAc(b1-4)GlcNAc
# Procedure, shortened: as §1
# Kdn(a2-3)Gal(b1-3)GalNAc = target: Kdn(a2-3)Gal(b1-3)GalNAc
# Procedure, shortened: as §1
# Man(b1-4)GlcNAc = target: Man(b1-4)GlcNAc
# Procedure, shortened: as §1
# [29] = target: Neu5Ac(a2-3)Gal(b1-3)GlcNAc6S
# Procedure, shortened: as §1
# [30] = target: Neu5Ac(a2-3)Gal(b1-3)[Neu5Ac(a2-6)]GlcNAc(b1-3)[Fuc(a1-3)[Gal(b1-4)]GlcNAc(b1-6)]Gal(b1-4)Glc
# Procedure, shortened: as §1
# [31] = target: Neu5Ac(a2-3)Gal(b1-4)GlcNAc(b1-2)Man(a1-3)[Neu5Ac(a2-6)Gal(b1-4)GlcNAc(b1-2)Man(a1-6)]Man(b1-4)GlcNAc(b1-4)GlcNAc
# Procedure, shortened: as §1
# [32] = target: Neu5Ac(a2-3)Gal(b1-4)GlcNAc(b1-3)Gal(b1-4)GlcNAc(b1-3)Gal(b1-4)GlcNAc
# Procedure, shortened: as §1
# [33] = target: Neu5Ac(a2-3)Gal(b1-4)GlcNAc(b1-3)Gal(b1-4)GlcNAc(b1-3)[Neu5Ac(a2-3)Gal(b1-4)GlcNAc(b1-3)Gal(b1-4)GlcNAc(b1-6)]GalNAc
# Procedure, shortened: as §1
# [34] = target: Neu5Ac(a2-3)Gal(b1-4)GlcNAc(b1-6)[Gal(b1-3)]GalNAc
# Procedure, shortened: as §1
# [35] = target: Neu5Ac(a2-3)Gal6S(b1-4)[Fuc(a1-3)]GlcNAc
# Procedure, shortened: as §1
# [36] = target: Neu5Ac(a2-6)Gal(b1-4)GlcNAc(b1-3)Gal(b1-4)GlcNAc(b1-6)[Gal(b1-3)]GalNAc
# Procedure, shortened: as §1
# [37] = target: Neu5Ac(a2-8)Neu5Gc(a2-3)Gal(b1-4)GlcNAc
# Procedure, shortened: as §1
binder,measurement,setting,value
B1,glycan array binding signal (z-score),Fuc(a1-2)Gal,-0.076
same,glycan array binding signal (z-score),[1],-0.042
same,glycan array binding signal (z-score),[2],0.259
same,glycan array binding signal (z-score),Fuc(a1-2)Gal(b1-4)GlcNAc,-0.021
same,glycan array binding signal (z-score),[3],-0.086
same,glycan array binding signal (z-score),[4],-0.089
same,glycan array binding signal (z-score),[5],-0.1
same,glycan array binding signal (z-score),[6],-0.127
same,glycan array binding signal (z-score),[7],-0.118
same,glycan array binding signal (z-score),[8],-0.072
same,glycan array binding signal (z-score),[9],0.01
same,glycan array binding signal (z-score),[10],0.023
same,glycan array binding signal (z-score),[11],-0.089
same,glycan array binding signal (z-score),[12],-0.058
same,glycan array binding signal (z-score),Gal(b1-3)GalNAc(b1-3)Gal,0.131
same,glycan array binding signal (z-score),[13],-0.12
same,glycan array binding signal (z-score),Gal(b1-3)GlcNAc(b1-2)Man,-0.123
same,glycan array binding signal (z-score),[14],-0.065
same,glycan array binding signal (z-score),[15],0.063
same,glycan array binding signal (z-score),[16],0.15
same,glycan array binding signal (z-score),[17],-0.157
same,glycan array binding signal (z-score),Gal(b1-4)GlcNAc(b1-2)Man,-0.039
same,glycan array binding signal (z-score),[18],-0.107
same,glycan array binding signal (z-score),[19],0.14
same,glycan array binding signal (z-score),[20],-0.078
same,glycan array binding signal (z-score),Gal3S(b1-4)Glc6S,-0.101
same,glycan array binding signal (z-score),Gal6S(b1-4)Glc,-0.027
same,glycan array binding signal (z-score),[21],-0.127
same,glycan array binding signal (z-score),[22],-0.108
same,glycan array binding signal (z-score),[23],-0.113
same,glycan array binding signal (z-score),GlcNAc(b1-3)Fuc,0.041
same,glycan array binding signal (z-score),[24],-0.109
same,glycan array binding signal (z-score),[25],-0.191
same,glycan array binding signal (z-score),[26],3.96
same,glycan array binding signal (z-score),[27],19.9
same,glycan array binding signal (z-score),[28],13.5
same,glycan array binding signal (z-score),Kdn(a2-3)Gal(b1-3)GalNAc,0.259
same,glycan array binding signal (z-score),Man(b1-4)GlcNAc,0.12
same,glycan array binding signal (z-score),[29],-0.154
same,glycan array binding signal (z-score),[30],0.077
same,glycan array binding signal (z-score),[31],-0.088
same,glycan array binding signal (z-score),[32],-0.099
same,glycan array binding signal (z-score),[33],0.153
same,glycan array binding signal (z-score),[34],-0.065
same,glycan array binding signal (z-score),[35],-0.14
same,glycan array binding signal (z-score),[36],0.12
same,glycan array binding signal (z-score),[37],0.137
